PubChem BioAssay AID686978 (National Center for Advancing Translational Sciences (NCATS), 2013)
In all, about 420,000 compounds went through this assay and about 64,000 (15%) were called active. Another 27% or so got no clear call; they are omitted. A selection follows. A number with no mark means an inactive call. The call rests on the fitted dose curve; in most records, active means well fitted inhibition curve with a large enough effect; inconclusive means small, poorly fitted or top-dose-only effect; inactive means flat fitted curve, though single readings scatter.

test: qHTS for Inhibitors of human tyrosyl-DNA phosphodiesterase 1 (TDP1): qHTS in cells in absence of CPT; conditions: DT40 Tdp1-/- hTDP1 cells, no CPT, ATP luminescence, 48 h; activity change, negative = growth inhibition: at 46.2 µM (top of the series); further: nearly all actives have a fitted effect of over 55% in size
Procedure, shortened: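 Chicken DT40 Tdp1-/- cells stably complemented with human TDP1 were seeded at 400 cells/well with DMSO in place of 20 nM camptothecin. After compound pinning, cells grew at least 48 hr at 37 °C; viability read by CellTiter-Glo luminescence.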
On the % scale 0 is the no-effect control and ±100 the full control effect; potency means the concentration at half of the fitted maximal effect.

Structure (SMILES)	activity change, negative = growth inhibition [%]	Potency
O=C(NCCN1CCOCC1)/C(=C/c1ccc(F)cc1)NC(=O)c1ccccc1	-11.9	–
Fc1ccc(OCc2nn3c(Cn4nnc5ccccc54)nnc3s2)cc1	-27.8	–
C[C@]12CC[C@H](O)CC1=CCC1C2CC[C@@]2(C)C1CC[C@@H]2NC(=O)CCC(=O)O (stereo partly drawn)	-8.9	–
Cc1ccc2nc(Nc3ccccc3O)nc(-c3ccccc3)c2c1	-8.65	–
CC(Cc1ccccc1)C(=O)N(C)Cc1ccccc1 (stereo not drawn)	-13.9	–
COC(=O)/C=C(\Oc1ccccc1)C1(O)CCCCC1	-6.36	–
N#CC1=C(N)OC2=C(C(=O)CCC2)C1C1CC=CCC1 (stereo not drawn)	-29	–
CN(C1CCS(=O)(=O)C1)S(=O)(=O)c1ccc2ccccc2c1 (stereo not drawn)	-18.1	–
Cc1ccc(C)c(N2CCN(C(=O)Cc3c(C(=O)O)c(C)cn3C)CC2)c1	-0.116	–
CCOC(=O)c1sc2nc(SC)nc(-c3ccccc3)c2c1N	-8.81	–
COc1cc2cc(C(=O)N/N=C/c3cccc(OC)c3OC)[nH]c2cc1OC	–	13 µM (active)
O=C(NCCCN1CCCC1=O)c1cccc(S(=O)(=O)NCc2ccccc2)c1	12.8	–
COc1cc2[nH]c(=S)n(Cc3ccc(F)cc3)c(=O)c2cc1OC	-23.7	–
CCn1cc(CNC(=O)c2cc([N+](=O)[O-])c(C)c([N+](=O)[O-])c2)cn1	-25.9	–
CCC1=[N+]([O-])C(C)(/C(C)=N\O)N(O)C1(C)C (stereo not drawn)	4.6	–
c1ccc2cc3c(NCCN4CCOCC4)ccnc3cc2c1	–	20.6 µM (active)
CCOC(=O)C1C(c2ccc(O)cc2)NC(=O)NC1(O)C(F)(F)F (stereo not drawn)	16.9	–
CC(=O)Nc1nc(C)c(Cc2ccccc2)c(=O)[nH]1	3.66	–
OCc1nc(CO)n(Cc2ccccc2)n1	-1.88	–
Cc1ccc(Nc2nc(CSc3nnc(-c4ccncc4)n3-c3ccccc3C)cs2)cc1	–	11.6 µM (active)
c1csc(-c2nnc(COc3ccc4c(c3)OCO4)o2)c1	0.933	–

Structure (SMILES)	activity change, negative = growth inhibition [%]	Potency
COc1ccc(OC)c(-c2c(=O)n(OCc3ccccc3Br)c3ccccc3[n+]2[O-])c1	–	23.1 µM (active)
COc1ccc(CN2CCCCC2C)cc1OC (stereo not drawn)	13.3	–
Cc1cccc(Cn2c(=O)n(CCC(=O)NCCc3ccc(Cl)cc3)c(=O)c3sccc32)c1	-14.5	–
C/C(=N/NC(=O)CCc1ccccc1)c1ccco1	18	–
NC(=O)Nc1ccc(/C=C/c2ccnc3ccccc23)cc1	–	12.6 µM (active)
COc1ccc(C(=O)Nc2c(Cl)cc(Cl)cc2C(=O)N2CCC(C)CC2)cc1	-25.7	–
COc1cc2c(cc1OC)C(Nc1ccc(S(N)(=O)=O)cc1)=NC(C)(C)C2	-1.6	–
CCCCn1c(N)c(N(CCC(C)C)C(=O)COC(=O)c2ccc(CC)cc2)c(=O)[nH]c1=O	6.86	–
CC(CC(=O)Nc1cc(C(F)(F)F)ccc1Cl)c1ccccc1 (stereo not drawn)	-13.9	–
Nc1nc2cc(Cl)ccc2n1N	-9.62	–
COc1ccccc1Nc1ncnc2c1oc1ccccc12	–	11.6 µM (active)
CCOC(=O)CSc1nnc(-c2cccc(Br)c2)o1	-1.45	–
COc1ccc(OC)c(Cc2cnc3nc(N)nc(N)c3c2C)c1	–	0.164 µM (active)
CCN1CCN(C(=O)C2CCCN(S(=O)(=O)c3ccc(OC)c(OC)c3)C2)CC1 (stereo not drawn)	-26.3	–
COc1ccc(-c2cn(-c3ccc(C)cc3)c(=O)n2CC(=O)Nc2ccc(OC)c(OC)c2)cc1	-11.3	–
COc1cc(OC)cc(C(=O)Nc2cc3nn(-c4ccccc4)nc3cc2Cl)c1	–	16.4 µM (active)
Cc1c(CC(=O)NCCCCCC(=O)O)c(=O)oc2cc3occ(-c4ccccc4)c3cc12	-18.2	–
COc1cc(OC)cc(-c2nc(=S)n3ccsc3n2)c1	-0.435	–
COc1cc(/C=C/C(=O)OCC(=O)N2CCOCC2)ccc1OCC#N	-18.8	–
COc1ccc(OC)c(C(=O)NC(CC(N)=O)c2ccc(N3CCC(N4CCCCC4)CC3)c([N+](=O)[O-])c2)c1 (stereo not drawn)	-0.645	–
Cc1c(C)n2c(SCC(=O)NC3CCCC3)nnc2[nH]c1=O	-3.76	–

Structure (SMILES)	activity change, negative = growth inhibition [%]	Potency
O=C(CN1C(=O)/C(=C\c2ccccc2F)SC1=S)Nc1nc2ccccc2s1	-16.7	–
O=C(Nc1ccc2nc(SCC(=O)N3CCCc4ccccc43)sc2c1)c1ccc(F)cc1	–	2.91 µM (active)
O=c1c(-c2ccc(F)c(F)c2)nc2cncnc2n1-c1ccccc1	-15.4	–
COc1ccc(-c2noc(-c3ccc(N4CCN(c5ccccc5)CC4)c([N+](=O)[O-])c3)n2)cc1OC	–	7.31 µM (active)
CC(=O)C[C@@H]1OC[C@H](C)N1S(=O)(=O)c1ccc(C)cc1	1.6	–
COc1ccccc1N1CCN(CC(=O)NC(=O)NCc2ccco2)CC1	-5.84	–
CN(Cc1ccccc1)C(=O)[C@@H]1CCCN1C(=O)[C@@H]1CCCN1C(=O)c1c(F)cccc1F	-18.5	–
Cc1ccccc1NC(=O)C(C)c1ccc(-c2ccccc2)c(F)c1 (stereo not drawn)	–	16.4 µM (active)
Cc1cc(N/C=C\C(=O)c2ccc(Cl)c(Cl)c2)no1	-14.7	–
COc1ccc(CNC(=O)Cn2nnc(-c3ccc(S(C)(=O)=O)cc3)n2)cc1	3.37	–
O=C(CN1CCN(S(=O)(=O)c2ccc(F)cc2)CC1)NC1CC1	6.75	–
O=C(COC(=O)C1(c2ccc(F)cc2)CCCC1)N1CCNC1=O	-6.05	–
CN(C)Cc1c(C#N)c2ccccc2n1C	-1.73	–
Cc1c(CCC(=O)O)c(=O)oc2cc3occ(-c4ccccc4)c3cc12	-4.43	–
COCCN1C(=O)C(=O)/C(=C(/O)c2ccc(S(=O)(=O)N3CCOCC3)cc2)C1c1ccc(O)c(OC)c1 (stereo not drawn)	17.3	–
C[C@H]1CN([C@@H](C)CO)C(=O)CCCn2cc(nn2)CO[C@@H]1CN(C)C(=O)Nc1ccccc1	9.92	–
COc1ccc(Br)cc1CN(C)CC(=O)Nc1cc([N+](=O)[O-])ccc1OC	–	16.4 µM (active)
COc1ccc(C(C#N)(CC(=O)O)c2cnccn2)cc1OC (stereo not drawn)	2	–
Cc1cc(C)cc(NC(=O)Cc2csc(C)n2)c1	-0.897	–
CC(=O)Nc1cc(C(=O)O)ccc1S(=O)(=O)c1ccc(Cl)cc1	-8.93	–
COc1cccc(Cn2c(SCc3ccc(C(=O)N4CCCCC4)cc3)nc3ccncc32)c1	–	20.6 µM (active)
